In PubChem BioAssay AID925 (National Center for Advancing Translational Sciences (NCATS), 2007):
Where “and” joins values, the source holds several entries; their conditions need not be identical. Equal values may be shown once. Screen size: about 65,000 compounds; about 40 (0.06%) were called active. This is one part of a sample in which actives are shown more often than they occur. The call rests on the fitted dose curve; in most records, active means well fitted activation curve with a large enough effect; inconclusive means small, poorly fitted or top-dose-only effect; inactive means flat fitted curve, though single readings scatter.

Assay: qHTS Assay for Modulators of Hemoglobin Beta Chain Splicing; further: 0% is about no effect
Settings: HBB splicing reporter cell assay, EGFP reporter with mutant IVS2-654 intron; Potency: activation; series mostly up to 46.1 µM
Source text: NIH Chemical Genomics Center [NCGC]
NIH Molecular Libraries Screening Centers Network [MLSCN]
PI Name: Dr. Ryszard Kole
Modulation of Alternative Splicing as Therapy
Abnormal splicing is associated with a number of diseases, including cancer and genetic diseases such as cystic fibrosis, muscular dystrophy and beta-thalassemia. Alteration of disease associated splicing patterns provides a promising target for treatment. […] Mutations in the second intron of the beta-globin gene at positions are clinically relevant and cause mis-splicing which results in an out of frame gene product.
EGFP-654 and 705 HeLa Cells as screen system.
HeLa cell lines were stably transfected with a construct in which the EGFP (enhanced green fluorescent protein) cDNA was interrupted by the second intron of the beta-globin gene (IVS2-654). The ISV2 intron contains mutations which cause mis-splicing of EGFP and premature termination of EGFP which results in a nonfluorescent protein product. […] Expression of the transgene was driven by the CMV promoter. We concluded that a low molecular weight compound, which restored correct splicing of intron 2 would also generate functional EGFP protein, resulting in a fluorescent signal. Thus, the HeLa cells that express the EGFP-654 construct can be used for high throughput screening of a chemical library.
NCGC Assay Protocol Summary:
High Throughput Screening. Freshly thawed HeLa EGFP-654 cells were seeded in 5 ul of optimem media (Invitrogen) containing 2 % fetal calf serum (Hyclone) and 1x penicillin/streptomycin (Invitrogen) at a concentration of 500 cells per well in 1536-well plates. Cells were incubated overnight at 37C in 5% CO2. The next day, cells were treated with DMSO, 500 nM antisense ISV2 654 PNA control oligo, or library compound and allowed to grow at 37C in 5% CO2 for 2 days. The PNA oligo blocked the mutation site in the intron and allowed proper (wild type) splicing to occur, resulting in full length EGFP expression and also allowed for optimization of the assay parameters. Plates were read in the Acumen Explorer (TTP Labtech) using 488 nm laser excitation and 500-520 nm emission PMT filter in a 1 x […] capture mode. Fluorescnet Fluorescent objects ranging in size from […] were measured and the total peak GFP intensity for each well was used for data analysis.
Keywords: Thalassemia, beta-thalassemia, beta-globin, EGFP, ISV2 654, ISV2 705, SSO, PNA, antisense, splicing, MLSMR, MLSCN, NIH Roadmap, qHTS, NCGC

activation, inactive:
C[C@]1(O)CC[C@H]2[C@H]3CC=C4N5CCN=C5CC[C@@]4(C)[C@H]3CC[C@@]21C -0.0515% [at 9.22 µM, normalised to 500 nM splice-correcting PNA]
O=C(Cl)c1ccccc1[N+](=O)[O-]
N#Cc1ccccc1-c1ccc2ncnc(NCc3cccnc3)c2c1
COC(=O)[C@@H]1CC[C@H](C)[C@@H](c2ccc(C)cc2)N1C(=O)c1ccc(/C=N\OC[C@@H](O)COCc2ccco2)cc1 -0.0134% [at 9.22 µM, normalised to 500 nM splice-correcting PNA]
CCCn1c(C)nc2c(NCCCCN(CC)CC)nc(C)nc21
COc1ccc(/C=C/NC(=O)Cc2ccc(OC)c(OC)c2)cc1 1.47% [at 9.22 µM, normalised to 500 nM splice-correcting PNA] and 0.37% [at 9.22 µM, normalised to 500 nM splice-correcting PNA]
COC(=O)[C@@]1(Cc2ccc(OC)cc2)[C@H]2c3cc(C(=O)N4CCCC4)n(Cc4ccc(C(F)(F)F)nc4)c3C[C@H]2CN1C(=O)c1ccccc1
Cc1cc(C)cc(N)c1
C[N+]1(CCN=C=NC2CCCCC2)CCOCC1 6.02% [at 9.22 µM, normalised to 500 nM splice-correcting PNA]
CC1=C(C(=O)OCc2ccccc2)C(c2ccc(C(F)(F)F)cc2)NC(=O)N1CCCCCC(=O)O (stereo not drawn)
COc1cccc(Cn2c(=O)c(CCc3ccccc3)nc3cnc(N(C)C)nc32)c1
O=C(c1ccncc1)N1CCC2(CCCN(C(c3ccccc3)c3ccccc3)C2)CC1
O=C(O)c1nccnc1C(=O)Nc1ccc(Br)cn1
COc1ccc(CNc2ncncc2-c2ccccc2OC)c(OC)c1
Cc1c(O)c(Br)c(C)c(O)c1Br (tested in a mixture with another compound) 3.36% [at 9.22 µM, normalised to 500 nM splice-correcting PNA]
Cc1nc2cnc(N3CCNCC3)nc2n(Cc2ccc(F)cc2)c1=O
O=C(c1csnn1)N1CCC[C@@]2(CCN(Cc3nccs3)C2)C1
Cc1cccc(C(=O)O)c1[N+](=O)[O-]
CCCCC(CC)CN (stereo not drawn)
C=CC(=O)OCCOCCOCCOCCOC(=O)C=C
O=C1C[C@@H](O)[C@@H](O)[C@H]2[C@@H]3C(=O)N(Cc4ccc5c(c4)OCO5)C(=O)[C@@H]3CC[C@H]12 3.01% [at 9.22 µM, normalised to 500 nM splice-correcting PNA] and 2.86% [at 9.22 µM, normalised to 500 nM splice-correcting PNA]
CN/C(=C\[N+](=O)[O-])NCCSCc1csc(CN(C)C)n1
CCON=C1C(C)(C)C(C)(C)C(C)(C)C1(C)C 1.16% [at 9.22 µM, normalised to 500 nM splice-correcting PNA]
O=C(O)CC(C(=O)O)C(CC(=O)O)C(=O)O (stereo not drawn)
O=C(c1cnccn1)N1CCC2(CCN(Cc3cc(C(F)(F)F)cc(C(F)(F)F)c3)CC2)CC1
CC[C@H](c1ccccc1)c1cc(C(C)(C)C)cc(C(C)(C)C)c1O -0.113% [at 9.22 µM, normalised to 500 nM splice-correcting PNA]
CO[C@H]1COC(=O)C/C=C\[C@H](C)COC(=O)[C@@H](OCc2ccccc2)/C=C\[C@@H]1C 1.62% [at 9.22 µM, normalised to 500 nM splice-correcting PNA]
C/C(CCN1CCc2nc(-c3ccccc3)c(-c3ccccc3)cc2C1)=N\O[C@@H](C)c1cn([C@@H]2COC[C@@H]2O)nn1 -1.08% [at 9.22 µM, normalised to 500 nM splice-correcting PNA]
Nc1ccccc1N
O=NO
CC(C)(C)c1ccc(OC2C=CC(C#Cc3ccccc3)OC2CO)cc1 (stereo not drawn) -0.074% [at 9.22 µM, normalised to 500 nM splice-correcting PNA]
COC(=O)[C@@]1(Cc2ccc(OC)cc2)[C@H]2c3cc(C(=O)N4CCCC4)n(Cc4ccc(OC(F)(F)F)cc4)c3C[C@H]2CN1C(=O)c1ccccc1
COc1ncc2nc(-c3ccc(Cl)cc3)c(=O)n(-c3ccccc3)c2n1
Cc1c2c(nc3ccccc13)-c1cccc(=O)n1C2
CNC(=O)C1(C)C=CC2(CCCCC2)N1C(C)=O (stereo not drawn)
O=C(O)CCCCC(=O)O
CCC[C@@H]1C[C@@]1(CCC)C(NS(=O)(=O)c1cccc2cccnc12)c1ccc(Cl)cc1 (stereo partly drawn)
CC/C=C/C/C=C/C/C=C/CCCCCCCC(=O)OCC
CCCC(C(=O)OCCN(CC)CC)(c1ccccc1)c1ccccc1
Oc1ccc2ccccc2c1C=NCc1c(O)ccc2ccccc12 0.869% [at 9.22 µM, normalised to 500 nM splice-correcting PNA]
CC(C)(O/N=C(\C(=O)N[C@@H]1C(=O)N2C(C(=O)[O-])=C(C[n+]3ccccc3)CS[C@@H]12)c1csc(N)n1)C(=O)O
CO[C@H]1COC(=O)CCC[C@@H](C)[C@H](OC)COC(=O)[C@@H](C)NC(=O)C/C=C\[C@@H]1C 1.62% [at 9.22 µM, normalised to 500 nM splice-correcting PNA]
Cc1c(NC(=O)c2cccnc2)c(=O)n(-c2ccccc2)n1C
Cc1cccc(Br)c1
CCn1ccnc1C[C@@H]1COc2ccccc2O1
COc1ccc(-c2nc3cnc(OC)nc3n(Cc3ccc(F)cc3)c2=O)cc1
COc1ccc(-c2nc3cnc(Oc4ccccc4)nc3n(Cc3cccs3)c2=O)cc1
COC(=O)[C@@H]1CC[C@H](C)[C@@H](c2ccc(C)cc2)N1C(=O)c1ccc(/C=N\O[C@@H](C)c2cn([C@H](CO)Cc3ccccc3)nn2)cc1 0.582% [at 9.22 µM, normalised to 500 nM splice-correcting PNA] and -0.794% [at 9.22 µM, normalised to 500 nM splice-correcting PNA]
Cc1cc(C(=O)O)ccc1[N+](=O)[O-]
O=C(Cl)c1ccc([N+](=O)[O-])cc1
CC(=O)OCC(COC(C)=O)OC(C)=O
COc1cccc(Cn2c(=O)cnc3cncnc32)c1
COc1cccc(-c2cc(NCCc3c[nH]c4ccc(OC)cc34)ncn2)c1
CCCCC/C=C/C=C/C=O
CC[C@@H]1Cc2cc(O)ccc2C2=C1c1ccc(O)cc1C[C@H]2CC
O=S(=O)(c1ccccc1)N1CCC2(CC1)CN(Cc1nccs1)C2
CS(=O)(=O)N1CCC2(CC1)CN(c1ccncc1)C2
COc1ccc(OC)c([C@H](O)CNC(=O)CN)c1 1.06% [at 20.6 µM, normalised to 500 nM splice-correcting PNA]
